{"source": "the supplement of paper PMC13380429", "key": {"[1]": {"test_system": "Vero E6 infected with SARS-CoV-2", "experiment": "morphology score (similarity to uninfected cells); higher = more like uninfected cells", "settings": "24 h"}, "[2]": {"test_system": "Vero E6 infected with SARS-CoV-2", "experiment": "SARS-CoV-2 infection rate relative to infected DMSO; higher = more infection, active = 60 or less", "settings": "24 h"}, "[3]": {"test_system": "Vero E6 infected with SARS-CoV-2", "experiment": "inhibition of SARS-CoV-2 cytopathic effect; higher = more antiviral protection, active = above 15", "settings": "48 h"}}}
{"smiles": "CCCCc1nn(-c2ccccc2C(F)(F)F)c(=O)n1Cc1ccc(-c2ccccc2S(=O)(=O)NC(=O)c2sccc2C)cc1", "note": "(10 µM)", "values": [{"measurement": "morphology score", "setting": "[1]", "result": 0.0872}, {"measurement": "SARS-CoV-2 infection rate", "setting": "[2]", "result": "104% (inactive)"}]}
{"smiles": "O=c1oc2c(O)c(O)cc3c(=O)oc4c(O)c(O)cc1c4c23", "note": "[ellagic-acid] (10 µM)", "values": [{"measurement": "morphology score", "setting": "[1]", "result": 0.105}, {"measurement": "SARS-CoV-2 infection rate", "setting": "[2]", "result": "94% (inactive)"}]}
{"smiles": "C[C@H]1O[C@@H](n2cc(F)c(=O)[nH]c2=O)[C@H](O)[C@@H]1O", "note": "[doxifluridine] (10 µM)", "values": [{"measurement": "morphology score", "setting": "[1]", "result": 0.32}, {"measurement": "SARS-CoV-2 infection rate", "setting": "[2]", "result": "108% (inactive)"}]}
{"smiles": "O=C(/C=C/c1ccccc1)NCCO", "note": "[brolitene] (10 µM)", "values": [{"measurement": "morphology score", "setting": "[1]", "result": 0.199}, {"measurement": "SARS-CoV-2 infection rate", "setting": "[2]", "result": "93.5% (inactive)"}]}
{"smiles": "COC(=O)c1cnn(-c2ccc(F)cc2F)c1/C=N/NC(=S)NC(C)(C)C", "note": "(10 µM)", "values": [{"measurement": "morphology score", "setting": "[1]", "result": 0.433}, {"measurement": "SARS-CoV-2 infection rate", "setting": "[2]", "result": "74% (inactive)"}]}
{"smiles": "Cn1cc(C[C@@H](N)C(=O)O)c2ccccc21", "note": "[indoximod] (10 µM)", "values": [{"measurement": "morphology score", "setting": "[1]", "result": 0.183}, {"measurement": "SARS-CoV-2 infection rate", "setting": "[2]", "result": "110% (inactive)"}]}
{"smiles": "O=C(O)c1nn(Cc2ccc(Cl)cc2Cl)c2ccccc12", "note": "[lonidamine] (10 µM)", "values": [{"measurement": "morphology score", "setting": "[1]", "result": 0.0313}, {"measurement": "SARS-CoV-2 infection rate", "setting": "[2]", "result": "110% (inactive)"}]}
{"smiles": "CN1CCN(CCOc2cc(OC3CCOCC3)c3c(Nc4c(Cl)ccc5c4OCO5)ncnc3c2)CC1", "note": "[saracatinib]", "values": [{"measurement": "inhibition of SARS-CoV-2 cytopathic effect", "setting": "[3]; 1 nM", "result": "0.37% (inactive)"}, {"measurement": "inhibition of SARS-CoV-2 cytopathic effect", "setting": "[3]; 8.33 nM", "result": "-0.91% (inactive)"}, {"measurement": "inhibition of SARS-CoV-2 cytopathic effect", "setting": "[3]; 100 nM", "result": "0.04% (inactive)"}, {"measurement": "inhibition of SARS-CoV-2 cytopathic effect", "setting": "[3]; 833.33 nM", "result": "-7% (inactive)"}, {"measurement": "inhibition of SARS-CoV-2 cytopathic effect", "setting": "[3]; 10000 nM", "result": "-12.3% (inactive)"}]}
{"smiles": "NS(=O)(=O)c1cc(C2(O)NC(=O)c3ccccc32)ccc1Cl", "note": "(stereo not given) [chlorthalidone]", "values": [{"measurement": "inhibition of SARS-CoV-2 cytopathic effect", "setting": "[3]; 1 nM", "result": "-0.87% (inactive)"}, {"measurement": "inhibition of SARS-CoV-2 cytopathic effect", "setting": "[3]; 8.33 nM", "result": "-0.18% (inactive)"}, {"measurement": "inhibition of SARS-CoV-2 cytopathic effect", "setting": "[3]; 100 nM", "result": "4.69% (inactive)"}, {"measurement": "inhibition of SARS-CoV-2 cytopathic effect", "setting": "[3]; 833.33 nM", "result": "-3.83% (inactive)"}, {"measurement": "inhibition of SARS-CoV-2 cytopathic effect", "setting": "[3]; 10000 nM", "result": "-3.63% (inactive)"}]}
{"smiles": "O=c1[nH]c2cc(Cl)ccc2c(O)c1-c1cccc(Oc2ccccc2)c1", "values": [{"measurement": "inhibition of SARS-CoV-2 cytopathic effect", "setting": "[3]; 1 nM", "result": "1.74% (inactive)"}, {"measurement": "inhibition of SARS-CoV-2 cytopathic effect", "setting": "[3]; 8.33 nM", "result": "0.53% (inactive)"}, {"measurement": "inhibition of SARS-CoV-2 cytopathic effect", "setting": "[3]; 100 nM", "result": "2.73% (inactive)"}]}
{"smiles": "C[CH2][Hg][S]c1ccccc1C(=O)[O-].[Na+]", "note": "[thiomersal]", "values": [{"measurement": "inhibition of SARS-CoV-2 cytopathic effect", "setting": "[3]; 1 nM", "result": "0.94% (inactive)"}, {"measurement": "inhibition of SARS-CoV-2 cytopathic effect", "setting": "[3]; 8.33 nM", "result": "0.96% (inactive)"}, {"measurement": "inhibition of SARS-CoV-2 cytopathic effect", "setting": "[3]; 100 nM", "result": "1.12% (inactive)"}]}
{"smiles": "O=c1cc(N2CCOCC2)oc2c1ccc1ccccc12", "note": "(10 µM)", "values": [{"measurement": "morphology score", "setting": "[1]", "result": 0.258}, {"measurement": "SARS-CoV-2 infection rate", "setting": "[2]", "result": "110% (inactive)"}]}
{"smiles": "COc1nccnc1NS(=O)(=O)c1ccc(N)cc1", "note": "[sulfametopyrazine]", "values": [{"measurement": "inhibition of SARS-CoV-2 cytopathic effect", "setting": "[3]; 1 nM", "result": "-1.43% (inactive)"}, {"measurement": "inhibition of SARS-CoV-2 cytopathic effect", "setting": "[3]; 8.33 nM", "result": "0.06% (inactive)"}, {"measurement": "inhibition of SARS-CoV-2 cytopathic effect", "setting": "[3]; 100 nM", "result": "-1.36% (inactive)"}, {"measurement": "inhibition of SARS-CoV-2 cytopathic effect", "setting": "[3]; 833.33 nM", "result": "-2.74% (inactive)"}, {"measurement": "inhibition of SARS-CoV-2 cytopathic effect", "setting": "[3]; 10000 nM", "result": "-0.68% (inactive)"}]}
{"smiles": "CCCC(=O)O[C@]1(C(=O)CCl)[C@@H](C)C[C@H]2[C@@H]3CCC4=CC(=O)C=C[C@]4(C)[C@@]3(F)C(=O)C[C@@]21C", "note": "[clobetasone-butyrate]", "values": [{"measurement": "inhibition of SARS-CoV-2 cytopathic effect", "setting": "[3]; 1 nM", "result": "-0.68% (inactive)"}, {"measurement": "inhibition of SARS-CoV-2 cytopathic effect", "setting": "[3]; 8.33 nM", "result": "-1.04% (inactive)"}, {"measurement": "inhibition of SARS-CoV-2 cytopathic effect", "setting": "[3]; 100 nM", "result": "-5.39% (inactive)"}, {"measurement": "inhibition of SARS-CoV-2 cytopathic effect", "setting": "[3]; 833.33 nM", "result": "-1.94% (inactive)"}, {"measurement": "inhibition of SARS-CoV-2 cytopathic effect", "setting": "[3]; 10000 nM", "result": "0.48% (inactive)"}]}
{"smiles": "CCCCC(CC)COc1ccc(-c2nc(-c3ccc(OC)cc3)nc(-c3ccc(OCC(CC)CCCC)cc3O)n2)c(O)c1", "note": "(stereo not given) [bemotrizinol]", "values": [{"measurement": "inhibition of SARS-CoV-2 cytopathic effect", "setting": "[3]; 1 nM", "result": "1.11% (inactive)"}, {"measurement": "inhibition of SARS-CoV-2 cytopathic effect", "setting": "[3]; 8.33 nM", "result": "3.46% (inactive)"}, {"measurement": "inhibition of SARS-CoV-2 cytopathic effect", "setting": "[3]; 100 nM", "result": "1.8% (inactive)"}]}
{"smiles": "CC(C)n1nccc1-c1ncccc1COc1cccc(O)c1C=O", "note": "[voxelotor]", "values": [{"measurement": "inhibition of SARS-CoV-2 cytopathic effect", "setting": "[3]; 1 nM", "result": "-1.1% (inactive)"}, {"measurement": "inhibition of SARS-CoV-2 cytopathic effect", "setting": "[3]; 8.33 nM", "result": "-1.17% (inactive)"}, {"measurement": "inhibition of SARS-CoV-2 cytopathic effect", "setting": "[3]; 100 nM", "result": "-0.23% (inactive)"}, {"measurement": "inhibition of SARS-CoV-2 cytopathic effect", "setting": "[3]; 833.33 nM", "result": "0.27% (inactive)"}, {"measurement": "inhibition of SARS-CoV-2 cytopathic effect", "setting": "[3]; 10000 nM", "result": "6.93% (inactive)"}]}
{"smiles": "Cl[C@H]1[C@H](Cl)[C@@H](Cl)[C@@H](Cl)[C@H](Cl)[C@H]1Cl", "note": "[lindane]", "values": [{"measurement": "inhibition of SARS-CoV-2 cytopathic effect", "setting": "[3]; 1 nM", "result": "-2.48% (inactive)"}, {"measurement": "inhibition of SARS-CoV-2 cytopathic effect", "setting": "[3]; 8.33 nM", "result": "-1.41% (inactive)"}, {"measurement": "inhibition of SARS-CoV-2 cytopathic effect", "setting": "[3]; 100 nM", "result": "-0.79% (inactive)"}]}
{"smiles": "CSc1ccc(C(=O)c2[nH]c(=O)[nH]c2C)cc1", "note": "[enoximone] (10 µM)", "values": [{"measurement": "morphology score", "setting": "[1]", "result": 0.104}, {"measurement": "SARS-CoV-2 infection rate", "setting": "[2]", "result": "88.5% (inactive)"}]}
{"smiles": "CC(C)C[C@H](NC(=O)CNC(=O)[C@H](Cc1ccc(O)cc1)NC(=O)[C@H](CO)NC(=O)[C@H](Cc1c[nH]c2ccccc12)NC(=O)[C@H](Cc1cnc[nH]1)NC(=O)[C@@H]1CCC(=O)N1)C(=O)N[C@@H](CCCNC(=N)N)C(=O)N1CCC[C@H]1C(=O)NCC(N)=O", "note": "[gonadorelin]", "values": [{"measurement": "inhibition of SARS-CoV-2 cytopathic effect", "setting": "[3]; 1 nM", "result": "-1.95% (inactive)"}, {"measurement": "inhibition of SARS-CoV-2 cytopathic effect", "setting": "[3]; 8.33 nM", "result": "-2.66% (inactive)"}, {"measurement": "inhibition of SARS-CoV-2 cytopathic effect", "setting": "[3]; 100 nM", "result": "0.47% (inactive)"}, {"measurement": "inhibition of SARS-CoV-2 cytopathic effect", "setting": "[3]; 833.33 nM", "result": "-1.19% (inactive)"}, {"measurement": "inhibition of SARS-CoV-2 cytopathic effect", "setting": "[3]; 10000 nM", "result": "1.93% (inactive)"}]}
{"smiles": "Cc1cccc(C)c1NC(=O)CC12CCCN1CCC2", "note": "[pilsicainide] (10 µM)", "values": [{"measurement": "morphology score", "setting": "[1]", "result": -0.223}, {"measurement": "SARS-CoV-2 infection rate", "setting": "[2]", "result": "115% (inactive)"}]}
{"smiles": "C=C1/C(=C\\C=C2/CCC[C@]3(C)[C@@H]([C@H](C)CCCC(C)C)CC[C@@H]23)C[C@@H](O)C[C@@H]1O", "note": "[alfacalcidol]", "values": [{"measurement": "inhibition of SARS-CoV-2 cytopathic effect", "setting": "[3]; 1 nM", "result": "2.5% (inactive)"}, {"measurement": "inhibition of SARS-CoV-2 cytopathic effect", "setting": "[3]; 8.33 nM", "result": "-0.82% (inactive)"}, {"measurement": "inhibition of SARS-CoV-2 cytopathic effect", "setting": "[3]; 100 nM", "result": "-1.14% (inactive)"}, {"measurement": "inhibition of SARS-CoV-2 cytopathic effect", "setting": "[3]; 833.33 nM", "result": "0.53% (inactive)"}, {"measurement": "inhibition of SARS-CoV-2 cytopathic effect", "setting": "[3]; 10000 nM", "result": "-5.24% (inactive)"}]}
{"smiles": "CC(=O)[O][Hg][c]1ccccc1", "note": "[phenylmercuric-acetate]", "values": [{"measurement": "inhibition of SARS-CoV-2 cytopathic effect", "setting": "[3]; 1 nM", "result": "-1.11% (inactive)"}, {"measurement": "inhibition of SARS-CoV-2 cytopathic effect", "setting": "[3]; 8.33 nM", "result": "-1.71% (inactive)"}, {"measurement": "inhibition of SARS-CoV-2 cytopathic effect", "setting": "[3]; 100 nM", "result": "-0.22% (inactive)"}]}
